From ChEMBL document CHEMBL1157539, “Thousands of chemical starting points for antimalarial lead identification” (Nature, 2010)

Experiments:
Format in all cases: functional
Plasmodium falciparum [1] = assay: GSK_TCMDC: Inhibition of Plasmodium falciparum 3D7 in whole red blood cells, using parasite LDH activity as an index of growth. Test compounds present at 2uM
Plasmodium falciparum [2] = assay: GSK_TCMDC: Inhibition of Plasmodium falciparum Dd2 in whole red blood cells, using parasite LDH activity as an index of growth. Test compounds present at 2uM
HepG2 = assay: GSK_TCMDC: Percent inhibition of human HepG2 cell line. Test compounds present at 10uM.

SMILES | Inhibition (Plasmodium falciparum [1]) | Inhibition (Plasmodium falciparum [2]) | Inhibition (HepG2)
Cc1cc(C(=O)OCC(=O)Nc2c(C)n(C)n(-c3ccccc3)c2=O)c(C)n1-c1ccc(F)cc1 | 100% | 99% | 0%
Cc1ccc(C(=O)Cn2nc(-c3ccc(C)c(S(=O)(=O)N4CCCCC4)c3)ccc2=O)cc1 | 99% | 76% | 6%
COc1cc(-n2cnc3cc(-c4ccc([N+](=O)[O-])cc4)sc3c2=O)ccc1OCCN1CCCC1.O=C(O)C(F)(F)F | 97% | 79% | 44%
CC(C)(C)c1ccc(CN2CCCCC(NC(=O)c3cc(-c4ccccc4F)cs3)C2)cc1.O=C(O)C(F)(F)F (stereo unspecified) | 100% | 99% | 6%
COc1ccc2nccc([C@@H](O)CN3CCC(NCc4cn5cc(F)ccc5n4)CC3)c2c1.O=C(O)C(=O)O | 96% | 5% | 19%
COc1ccc(Cl)cc1N1CCN(CCCNC(=O)c2ccc(-c3nc4cc(Cl)c(C)cc4[nH]3)c(F)c2)CC1 | 99% | 91% | 0%
Cc1[nH]c(C)c(-c2ccc(-c3cccc(Cl)c3)nc2)c(=O)c1Cl | 97% | 97% | 15%
Cc1ccc(N)cc1-c1nc(NC2CC(C)(C)NC(C)(C)C2)nc2c1ccc(=O)n2-c1c(F)cccc1F | 98% | 1% | 0%
Cc1cccc2nc(-c3cccc(-c4cccc(NC(=O)Nc5ccccc5)c4)c3)[nH]c12 | 100% | 64% | 8%
CN1CCC[C@H]1COc1ccc(CN2CC[C@H](NC(=O)c3ccc(Cl)c(Cl)c3)C2)c2ccccc12.O=C(O)C(F)(F)F | 100% | 98% | 47%
O=C(NC1CCN(c2ccnc3cc(Cl)ccc23)C1)c1ccc(F)cc1.O=C(O)C(F)(F)F (stereo unspecified) | 94% | 97% | 26%
Cc1ccc(NC(=O)NC2CCN(CCCCCNC(=O)/C=C/c3ccc(Cl)c(Cl)c3)CC2)cc1 | 100% | 19% | 41%
COc1ccc(O)c(-c2sc(N=C(N)N)nc2-c2ccccc2)c1 | 100% | 96% | 2%
CCOc1cc(Cc2cnc(N)nc2N)cc(OC)c1OC | 90% | 0% | 0%
CCc1cccc(NC(=O)c2ccc(CN3CCCN(CC4CCCCC4)CC3)cc2)c1.O=C(O)C(F)(F)F | 84% | 36% | 44%
CCOc1cc(C(=O)NC2CCN(Cc3ccccc3)CC2)ccc1-c1nc2cc(Cl)ccc2[nH]1 | 100% | 84% | 10%
O=C(/C=C/c1ccccc1O)N1CCC(CCN2CCC(c3c[nH]c4ccccc34)CC2)CC1 | 100% | 15% | 46%
Cl.ON=C1c2cc(OCCN3CCCCC3)c(Cl)cc2-c2cc(Cl)c(OCCN3CCCCC3)cc21 | 97% | 98% | 99%
CN1CCN(CC(=O)Nc2cccc(-c3ccc(-c4nc5cc(C(F)(F)F)ccc5[nH]4)cc3)c2)CC1 | 100% | 94% | 37%
FC(F)(F)c1cccc(CNC2CCN(CC3CCCCC3)CC2)c1.O=C(O)C(F)(F)F | 100% | 12% | 0%
Cc1nn(CCOC(=O)NC(NCC2COc3ccccc3O2)C(Cl)(Cl)Cl)cc1[N+](=O)[O-] (stereo unspecified) | 99% | 99% | 0%
Cl.O=C(Nc1ccc(C(=O)Nc2cccc(C3=NCCN3)c2)cc1)Nc1ccc(C2=NCCN2)cc1 | 96% | 98% | 0%
O=C(NCCCN1CCC(NC(=O)c2ccc(-c3cccnc3)cc2)CC1)c1ccc(Cl)c(Cl)c1.O=C(O)C(F)(F)F | 94% | 23% | 17%
Cl.N=C(N)NN=C1C=Cc2cccc3cccc1c23 | 100% | 49% | 9%
COc1ccc2nccc(N/N=C/c3ccc([N+](=O)[O-])cc3)c2c1 | 100% | 68% | 9%
COCCN1CCC(N(Cc2ccc(-c3ccc(OC(F)(F)F)cc3)cc2)C(=O)Cn2c(CCc3cccc(F)c3F)cc(=O)c3ccccc32)CC1.O=C(O)C(O)C(O)C(=O)O | 96% | 92% | 100%
Cc1cc(=NN=CC=Cc2ccccc2)c2cc(F)ccc2[nH]1 | 100% | 36% | 8%
